Data as given in PubChem BioAssay.
Several values for one entry are separate records, joined by “and”; a condition that tells them apart may be missing. Equal values may be shown once. For some of these results: Potency and affinity values are given separately. Activity calls are given as the source filed them. Cut-off read from the data, not from the text of the source, unless noted: active = parasite load remaining mostly below about 12% (no sharp cut-off); inactive = mostly above about 10%.

Columns and labels:
[1] = polyglutamine-triggered caspase-3 activation inhibitors, cell-based (AID 1583); details: polyglutamine-induced caspase-3 activation, cell assay; stronger effect = higher value;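 tested at 10 µM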
[2] = suppressors of polyQ aggregation in yeast, 75Q-TubU reporter (AID 1593); details: Yeast 75Q polyglutamine aggregation reporter
[3] = rescue of polyQ-huntingtin neuronal dysfunction in worms, whole organism, C. elegans mechanosensory neurons, N-terminal huntingtin (AID 1599); details: touch response, stronger effect = higher value
[4] = inhibitors of mitochondrial cytochrome c release, biochemical, purified mitochondria (AID 1603); details: stronger effect = lower value;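 note: mouse liver mitochondria challenged with calcium chloride; signal normalized to the plate average as 100%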
[5] = inhibitors of polyQ protein aggregation (AID 1604); details: polyglutamine-induced protein aggregation inhibition assay; stronger effect = higher value; tested at 2.5 µM
[6] = enhancers of glutamate uptake in motor neurons, MN-1 cell line (AID 1612); details: MN-1 motor neuron cells, stronger effect = higher value;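 note: tested at 1 µM final; 0% = mean of DMSO vehicle wells on each plate; positive means more glutamate uptake than control and negative means less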
[7] = reducers of polyQ inclusions in PC12 cells, cell-based, NGF-treated PC12, GFPQ80 (AID 1614); details: PC12 NGF-treated GFP-polyQ80 inclusion reduction;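 note: lower means fewer inclusions and 0 means no inclusions at all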
[8] = suppressors of polyglutamine aggregation in yeast, 75Q-TubH (AID 1616); details: S. cerevisiae 75Q-TubH polyglutamine aggregation suppression; stronger effect = higher value
[9] = circadian clock period modulators, cell-based, LOPAC library, luminescence reporter (AID 2774; call rule not given here;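 note: values are relative to mean of DMSO wells on each plate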); details: circadian reporter cells, at 7 µM, actives lie on both sides
[10] = liver-stage malaria parasite growth inhibition, primary screen, cell-based, HepG2, luciferase luminescence, HepG2 viability (AID 624349);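 note: 100% = mean of DMSO negative control wells on the same plate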; details: P. berghei liver stage in HepG2, luciferase luminescence, concentration not given here; parasite load remaining: stronger effect = lower value; viability: measured here: HepG2 viability without parasites
[11] = target: 6-phosphogluconate dehydrogenase, decarboxylating (Homo sapiens) (UniProt P52209); assay: 6PGD enzyme inhibitors, primary screen, biochemical, human, recombinant enzyme, NADPH absorbance (AID 1159550;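 active = at least 20% inhibition of 6-phosphogluconate dehydrogenase activity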); details: recombinant 6PGD, NADPH absorbance 341 nm; at 10 µM; stronger effect = higher value
[12] = differential killing of epithelial or mesenchymal cells, primary screen, imaging, PC-3E GFP, TEM4-18 mCherry, co-culture (AID 1345086;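 active = compounds killing one labelled cell type while sparing the other, by normalised counts and ratio limits, not self-fluorescent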;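 for all read-outs here: cells exposed to compound for 72 h before imaging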;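 for red/green cell ratio (normalised): normalised mesenchymal count divided by normalised epithelial count so high means epithelial killing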); details: imaging cell counts, at 1 µM; for red/green cell ratio (normalised): actives lie on both sides, counts scaled to control wells, 1 = unselective
[13] = sensitizers of A549 cells to miR-34 induction, primary screen, imaging, A549 dox-inducible miR-34, nuclei and caspase counts (AID 1347080;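 active = compounds whose cell count with miR-34 switched on is under 0.7 times the count with it off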); details: A549 miR-34 inducible, Hoechst nuclei count, 48 h
[14] = phospholipid biosynthesis inhibitors in animal cells, primary screen, cell-based, LOPAC library, screen 4 (AID 1347384; call rule not given here); details: phospholipid biosynthesis inhibition screen, at 10 µM
[15] = target: Mitogen-activated protein kinase 7 (Homo sapiens) (UniProt Q13164); assay: ERK5 transactivation activators in reporter cells, primary screen, cell-based, HTS (AID 1508626;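 active = luciferase signal above three times the same-plate solvent-only control wells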;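 note: luciferase driven by Gal4-ERK5 fusion binding five Gal4 sites before minimal TATA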); details: HeLa Gal4-ERK5 transactivation, 18 h, at 5 µM, stronger effect = higher value
[16] = viability rescue of complex I mutant cybrids, primary screen, cell-based, galactose medium, ATP luminescence (AID 1645843;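 active = z-score of at least 1.8 in each of two replicates, scored against plate mean and spread of sample wells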;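 note: positive z means more ATP and so rescue of galactose-driven cybrid death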); details: complex I mutant cybrid cells, 72 h, stronger effect = higher value
[17] = survival rescue of mitochondrial mutant cells in low glucose, primary screen, MELAS cybrids, Rieske KO mouse fibroblasts, CellTiter-Glo (AID 1508586;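 active = mean z-score across replicates of 1.96 or higher in either the MELAS or the Rieske mutant cell line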;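 note: z relative to plate mean and SD of compound and empty wells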)
[18] = target: NAD(+) hydrolase SARM1 (Homo sapiens) (UniProt Q6SZW1); assay: SARM1 TIR NADase inhibitors, cell lysate, NAD-Glo luminescence (AID 1508614;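 active = compound whose remaining NAD level is above about 45 nM, limit read from the data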;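 note: higher remaining NAD means stronger inhibition of SARM1 NADase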); details: SAM-TIR HEK293T lysate NADase, at 1 µM, stronger effect = higher value
[19] = hESC survival regulators, cell-based (AID 493140; call rule not given here;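 note: cells exposed to compounds for four days before counting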); details: human embryonic stem cell survival screen; stronger effect = higher value
[20] = measured here: epithelial PC-3E GFP cell survival
[21] = measured here: mesenchymal TEM4-18 mCherry cell survival
[22] = stronger effect = lower value, cell number ratio, induced over uninduced
[23] = measured here: relative caspase fold change +Dox/-Dox
[24] = measured here: total cells with miR-34 induction, stronger effect = lower value
[25] = measured here: total cells without miR-34 induction
[26] = MELAS cybrid survival, CellTiter-Glo 48 h, stronger effect = higher value
[27] = Rieske KO mouse fibroblast survival, CellTiter-Glo 72 h

Chain of Mitogen-activated protein kinase 7 (Homo sapiens) (Q13164 whole entry, looked up, the tested form may be a part): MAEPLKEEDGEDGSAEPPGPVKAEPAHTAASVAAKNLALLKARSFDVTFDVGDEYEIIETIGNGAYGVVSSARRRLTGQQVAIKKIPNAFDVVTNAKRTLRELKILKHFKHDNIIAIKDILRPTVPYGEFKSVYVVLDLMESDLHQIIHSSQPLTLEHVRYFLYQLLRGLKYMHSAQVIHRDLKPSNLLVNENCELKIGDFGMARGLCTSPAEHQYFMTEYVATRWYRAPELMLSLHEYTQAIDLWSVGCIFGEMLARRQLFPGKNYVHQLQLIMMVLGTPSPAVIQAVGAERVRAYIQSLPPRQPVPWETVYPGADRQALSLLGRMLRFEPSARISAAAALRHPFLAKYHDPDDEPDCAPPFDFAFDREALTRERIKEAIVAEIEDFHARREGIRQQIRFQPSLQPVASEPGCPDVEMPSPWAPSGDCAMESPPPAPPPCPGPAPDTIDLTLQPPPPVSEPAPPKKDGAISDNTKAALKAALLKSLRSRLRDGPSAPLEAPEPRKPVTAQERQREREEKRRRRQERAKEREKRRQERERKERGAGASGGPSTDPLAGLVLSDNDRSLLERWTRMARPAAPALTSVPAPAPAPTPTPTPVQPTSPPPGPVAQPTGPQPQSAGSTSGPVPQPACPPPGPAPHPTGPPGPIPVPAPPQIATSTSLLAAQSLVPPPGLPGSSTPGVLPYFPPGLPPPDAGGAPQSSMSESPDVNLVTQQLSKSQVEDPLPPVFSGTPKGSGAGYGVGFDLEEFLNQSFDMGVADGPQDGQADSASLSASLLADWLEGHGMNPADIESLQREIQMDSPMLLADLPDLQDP
Chain of NAD(+) hydrolase SARM1 (Homo sapiens) (Q6SZW1 whole entry, looked up): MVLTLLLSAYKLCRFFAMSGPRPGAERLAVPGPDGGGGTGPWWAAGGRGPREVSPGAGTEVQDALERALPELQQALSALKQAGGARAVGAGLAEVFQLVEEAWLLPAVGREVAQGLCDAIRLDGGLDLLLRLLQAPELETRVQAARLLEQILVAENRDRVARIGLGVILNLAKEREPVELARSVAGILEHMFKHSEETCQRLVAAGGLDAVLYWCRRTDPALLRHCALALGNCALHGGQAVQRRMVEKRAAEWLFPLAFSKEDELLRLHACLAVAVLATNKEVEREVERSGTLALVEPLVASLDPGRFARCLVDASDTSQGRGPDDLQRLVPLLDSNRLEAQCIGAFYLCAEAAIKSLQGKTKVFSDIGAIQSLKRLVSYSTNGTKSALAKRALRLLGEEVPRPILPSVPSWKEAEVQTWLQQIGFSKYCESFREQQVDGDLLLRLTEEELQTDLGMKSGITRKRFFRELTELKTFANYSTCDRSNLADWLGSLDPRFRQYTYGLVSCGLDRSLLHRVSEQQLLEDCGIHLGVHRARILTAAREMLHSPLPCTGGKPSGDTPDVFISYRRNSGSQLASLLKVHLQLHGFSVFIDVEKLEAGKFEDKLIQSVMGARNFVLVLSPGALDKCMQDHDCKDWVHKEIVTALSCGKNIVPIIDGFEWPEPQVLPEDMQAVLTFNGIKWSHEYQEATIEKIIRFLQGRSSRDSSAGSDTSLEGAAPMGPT
Chain of 6-phosphogluconate dehydrogenase, decarboxylating (Homo sapiens) (P52209 whole entry, looked up): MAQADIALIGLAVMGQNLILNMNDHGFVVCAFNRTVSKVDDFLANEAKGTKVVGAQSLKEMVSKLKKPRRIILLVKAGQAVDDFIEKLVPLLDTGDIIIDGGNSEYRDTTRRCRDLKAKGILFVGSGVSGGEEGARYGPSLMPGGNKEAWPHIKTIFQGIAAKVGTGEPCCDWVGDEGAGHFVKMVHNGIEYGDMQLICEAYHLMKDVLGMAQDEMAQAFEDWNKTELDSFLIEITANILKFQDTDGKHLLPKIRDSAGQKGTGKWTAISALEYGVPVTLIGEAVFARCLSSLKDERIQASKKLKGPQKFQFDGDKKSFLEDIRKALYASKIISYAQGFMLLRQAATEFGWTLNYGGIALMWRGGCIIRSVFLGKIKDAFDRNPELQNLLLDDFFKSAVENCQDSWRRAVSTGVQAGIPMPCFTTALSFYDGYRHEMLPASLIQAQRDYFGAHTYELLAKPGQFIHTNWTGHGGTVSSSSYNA

SMILES: NCCCS(=O)(=O)O
- inhibition [1]: -8.14%
- score [2]: 1.19
- rescue above control [3]: -7.13
- cytochrome c release ratio [4]: 1.17
- inhibition of aggregation [5]: 80.3%
- glutamate uptake change [6]: 3.02%
- inclusion score [7]: 2
- aggregation suppression score [8]: 1.7
- period change [9]: 0.415 h (inactive)
- parasite load remaining [10]: 106% (inactive)
- viability [10]: 72.2%
- inhibition [11]: 6.14% (inactive)
- red/green cell ratio (normalised) [12]: 0.83 (inactive)
- normalised cell number [12, 20]: 1.23
- normalised cell number [12, 21]: 1.02
- fold change [13, 22]: 0.922 (inactive)
- fold change [13, 23]: 2.79
- cell count [13, 24]: 6500
- cell count [13, 25]: 7050
- outcome [14]: inactive
- luciferase signal [15]: 56 AU (inactive)
- z-score [16]: 0.265 (inactive)

SMILES: NC(=O)c1ccc[n+]([C@@H]2O[C@H](COP(=O)([O-])OP(=O)(O)OC[C@H]3O[C@@H](n4cnc5c(N)ncnc54)[C@H](O)[C@@H]3O)[C@@H](O)[C@H]2O)c1
- inhibition [1]: 7.61%
- score [2]: 1.51
- rescue above control [3]: 2.62
- cytochrome c release ratio [4]: 0.91
- inhibition of aggregation [5]: 63.6%
- glutamate uptake change [6]: 28.3%
- inclusion score [7]: 2
- aggregation suppression score [8]: 1.51
- parasite load remaining [10]: 87.2% (inactive) and 76.6% (inactive)
- viability [10]: 103% and 92.6%
- inhibition [11]: 10.6% (inactive)
- red/green cell ratio (normalised) [12]: 0.97 (inactive)
- normalised cell number [12, 20]: 1.17
- normalised cell number [12, 21]: 1.14
- fold change [13, 22]: 0.824 (inactive) and 0.891 (inactive)
- fold change [13, 23]: 1.3 and 1.13
- cell count [13, 24]: 8060 and 11500
- cell count [13, 25]: 9780 and 12900
- z-score [17, 26]: -1.2 (inactive)
- z-score [17, 27]: 0.344
- remaining NAD [18]: 183 nM (active)
- luciferase signal [15]: 72 AU (inactive)

SMILES: O=C(O)c1cc2cc(F)ccc2[nH]1
- period change [9]: 0.04 h (inactive)
- inhibition [11]: 0.201% (inactive)
- red/green cell ratio (normalised) [12]: 0.92 (inactive)
- normalised cell number [12, 20]: 0.97
- normalised cell number [12, 21]: 0.89
- fold change [13, 22]: 0.936 (inactive)
- fold change [13, 23]: 1.52
- cell count [13, 24]: 9030
- cell count [13, 25]: 9650
- outcome [14]: inactive
- luciferase signal [15]: 24 AU (inactive)
- z-score [16]: 1.04 (inactive)

SMILES: C=C1c2c(Cl)ccc(O)c2C(O)=C2C(=O)[C@]3(O)C(O)=C(C(N)=O)C(=O)[C@@H](N(C)C)[C@@H]3[C@@H](O)[C@H]12
- inhibition [1]: -20.8%
- score [2]: 0.46
- rescue above control [3]: 1.02
- cytochrome c release ratio [4]: 0.58
- inhibition of aggregation [5]: 84.6%
- glutamate uptake change [6]: 0.44%
- inclusion score [7]: 1
- aggregation suppression score [8]: 0.198
- survival [19]: 6.83 (inactive)
- parasite load remaining [10]: 145% (inactive) and 78.4% (inactive) and 31.4% (inactive)
- viability [10]: 71.2% and 75.1% and 92.1%
- inhibition [11]: 10.5% (inactive)
- red/green cell ratio (normalised) [12]: 0.85 (inactive)
- normalised cell number [12, 20]: 0.99
- normalised cell number [12, 21]: 0.84
- fold change [13, 22]: 0.864 (inactive)
- fold change [13, 23]: 1.07
- cell count [13, 24]: 8250
- cell count [13, 25]: 9550
- remaining NAD [18]: 10 nM (inactive)
- luciferase signal [15]: 40 AU (inactive)

SMILES: NCCSSCCN
- inhibition [1]: 34.8%
- score [2]: 1.31
- rescue above control [3]: -5.12
- cytochrome c release ratio [4]: 1.22
- inhibition of aggregation [5]: 47.1%
- glutamate uptake change [6]: 15.5%
- inclusion score [7]: 2
- aggregation suppression score [8]: 1.2
- period change [9]: -0.055 h (inactive)
- parasite load remaining [10]: 165% (inactive)
- viability [10]: 85.4%
- inhibition [11]: 7.72% (inactive)
- red/green cell ratio (normalised) [12]: 0.92 (inactive)
- normalised cell number [12, 20]: 1.09
- normalised cell number [12, 21]: 1.01
- fold change [13, 22]: 1.02 (inactive)
- fold change [13, 23]: 2.84
- cell count [13, 24]: 10300
- cell count [13, 25]: 10100
- outcome [14]: inactive
- luciferase signal [15]: 76 AU (inactive)
- z-score [16]: -0.04 (inactive)

SMILES: Cn1c(=O)[nH]c2ncn(C)c2c1=O
- inhibition [1]: 15.7%
- score [2]: 1.32
- rescue above control [3]: -11.3
- cytochrome c release ratio [4]: 1.26
- inhibition of aggregation [5]: 52.4%
- glutamate uptake change [6]: 1.28%
- inclusion score [7]: 2
- aggregation suppression score [8]: 1.3
- period change [9]: -0.1 h (inactive)
- inhibition [11]: -14.1% (inactive)
- red/green cell ratio (normalised) [12]: 0.89 (inactive)
- normalised cell number [12, 20]: 1.01
- normalised cell number [12, 21]: 0.9
- fold change [13, 22]: 0.988 (inactive)
- fold change [13, 23]: 1.17
- cell count [13, 24]: 9800
- cell count [13, 25]: 9920
- outcome [14]: inactive
- z-score [16]: 0.31 (inactive)

SMILES: CN1CCc2c(c3ccccc3n2Cc2ccccc2)C1
- inhibition [1]: 13.5%
- score [2]: 1.36
- rescue above control [3]: -5.3
- cytochrome c release ratio [4]: 1.12
- inhibition of aggregation [5]: 26.7%
- glutamate uptake change [6]: -0.3%
- aggregation suppression score [8]: 1.16
- survival [19]: 3.25 (inactive)
- parasite load remaining [10]: 52.3% (inactive) and 141% (inactive) and 69.3% (inactive)
- viability [10]: 99% and 73.4% and 70.8%
- inhibition [11]: 10.8% (inactive)
- red/green cell ratio (normalised) [12]: 0.9 (inactive)
- normalised cell number [12, 20]: 0.92
- normalised cell number [12, 21]: 0.82
- fold change [13, 22]: 0.847 (inactive)
- fold change [13, 23]: 1.16
- cell count [13, 24]: 8940
- cell count [13, 25]: 10600
- z-score [17, 26]: 0.038 (inactive)
- z-score [17, 27]: 0.0579
- remaining NAD [18]: 10 nM (inactive)

SMILES: CC(CN(C)C)CN1c2ccccc2Sc2ccccc21 (stereo unspecified)
- inhibition [1]: -4.15%
- score [2]: 1.25
- rescue above control [3]: 0
- cytochrome c release ratio [4]: 1.2
- inhibition of aggregation [5]: 52.6%
- glutamate uptake change [6]: -15.4%
- aggregation suppression score [8]: 1.08
- survival [19]: 1.08 (inactive)
- parasite load remaining [10]: 56% (inactive) and 101% (inactive) and 20% (inactive)
- viability [10]: 86.7% and 71.6% and 86.5%
- inhibition [11]: 3.47% (inactive)
- red/green cell ratio (normalised) [12]: 0.95 (inactive)
- normalised cell number [12, 20]: 1.1
- normalised cell number [12, 21]: 1.05
- fold change [13, 22]: 0.881 (inactive) and 0.895 (inactive)
- fold change [13, 23]: 1.1 and 2.21
- cell count [13, 24]: 7480 and 9410
- cell count [13, 25]: 8490 and 10500
- z-score [17, 26]: 0.461 (inactive)
- z-score [17, 27]: -0.196
- remaining NAD [18]: 10 nM (inactive)
- luciferase signal [15]: 76 AU (inactive)

SMILES: NCCCCN
- inhibition [1]: -6.18%
- score [2]: 1.21
- rescue above control [3]: 9.16
- cytochrome c release ratio [4]: 0.9
- inhibition of aggregation [5]: 70.6%
- glutamate uptake change [6]: 0.99%
- inclusion score [7]: 2
- aggregation suppression score [8]: 1.37
- period change [9]: 0.01 h (inactive)
- inhibition [11]: -11.8% (inactive)
- red/green cell ratio (normalised) [12]: 1.04 (inactive)
- normalised cell number [12, 20]: 0.98
- normalised cell number [12, 21]: 1.02
- fold change [13, 22]: 1.02 (inactive)
- fold change [13, 23]: 1.7
- cell count [13, 24]: 9820
- cell count [13, 25]: 9630
- outcome [14]: inactive
- luciferase signal [15]: 44 AU (inactive)
- z-score [16]: 0.975 (inactive)
